PubChem BioAssay (NCI)
About 83,000 compounds went through this panel and 20% of them were active in at least one assay; those are over-represented in the sample as a whole.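 Results are percent growth after 48 hours of single-concentration exposure. 100 means growth as in untreated cells, lower positive values show inhibition; negative values down to -100 show cell death.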 Values without a mark were called inactive. Calls of active or inactive are those of the source. Rule for the calls: active = growth percent below 10; inactive = the rest.

What was measured:
Experiment in all cases: NCI-60 one-dose screen, 48 h (100 = growth as untreated, 0 = no growth, -100 = all killed)
NCI-H23 lung = settings: 10 µM unless noted
NCI-H226 lung = settings: 10 µM unless noted
NCI-H322M lung = settings: 10 µM unless noted
HOP-62 NSCLC = settings: 10 µM unless noted
NCI-H460 lung = settings: 10 µM unless noted
HOP-92 NSCLC = settings: 10 µM unless noted
NCI-H522 lung = settings: 10 µM unless noted
A549/ATCC NSCLC = settings: 10 µM unless noted
786-0 renal = settings: 10 µM unless noted
COLO 205 colon = settings: 10 µM unless noted
DU-145 prostate = settings: 10 µM unless noted
MALME-3M melanoma = settings: 10 µM unless noted
MDA-MB-231 breast = settings: 10 µM unless noted
RXF 393 renal = settings: 10 µM unless noted
SF-268 CNS = settings: 10 µM unless noted
SF-295 CNS = settings: 10 µM unless noted
SF-539 CNS = settings: 10 µM unless noted
M14 melanoma = settings: 10 µM unless noted
UACC-257 melanoma = settings: 10 µM

| Structure (SMILES) | growth (NCI-H23 lung) | growth (NCI-H226 lung) [%] | growth (NCI-H322M lung) | growth (HOP-62 NSCLC) | growth (NCI-H460 lung) | growth (HOP-92 NSCLC) | growth (NCI-H522 lung) | growth (A549/ATCC NSCLC) | growth (786-0 renal) | growth (COLO 205 colon) | growth (DU-145 prostate) | growth (MALME-3M melanoma) | growth (MDA-MB-231 breast) | growth (RXF 393 renal) [%] | growth (SF-268 CNS) | growth (SF-295 CNS) | growth (SF-539 CNS) | growth (M14 melanoma) | growth (UACC-257 melanoma) |
| --- | --- | --- | --- | --- | --- | --- | --- | --- | --- | --- | --- | --- | --- | --- | --- | --- | --- | --- | --- |
| COc1cc2c3c(n(CCCNC4CCCC4)c(=O)c2cc1OC)-c1cc2c(cc1C3=O)OCO2 | -62.8% (active) | 80.5 | 6.3% (active) | -78% (active) | -74.4% (active) | 103% | 54.6% | -78.8% (active) | -87.9% (active) | -89.9% (active) | -78.5% (active) | -75% (active) | -76.6% (active) | 49.7 | -42.7% (active) | -76.8% (active) | -85.4% (active) | -88.9% (active) | – |
| C=CCn1c(SCC(=O)Nc2cccc(C(=O)/C=C/c3ccc(Br)cc3)c2)nc2ccccc2c1=O | 85.1% | 94.1 | 86.6% | 96.8% | 94.9% | 78.4% | 75.3% | 86.4% | 97.7% | 111% | 95.7% | 72.7% | 81.2% | 71.1 | 90.3% | 91.4% | 66.6% | 85.4% | 105% |
| CCN1CCN(Cc2ccc(C(=O)Nc3nc4ccc(Oc5ccnc(C(=O)NC)c5)cc4s3)cc2C(F)(F)F)CC1 | 42% | 76.3 | 66.1% | 63.9% | 26.2% | 37.4% | 58.9% | 60.1% | 39.5% | -43% (active) | 79.3% | -5.31% (active) | 52% | 25 | 78.1% | 35.1% | -42.2% (active) | -4.9% (active) | -2.29% (active) |
| CNC(=O)c1cc(Oc2ccc3nc(NC(=O)c4cccc(C(F)(F)F)c4)sc3c2)ccn1 | 101% | 104 | 103% | 117% | 103% | 110% | 98.9% | 101% | 97.2% | 112% | 101% | 97.2% | 104% | 106 | 98% | 92.6% | 99.4% | 96.6% | 104% |
| C=CCn1c(SCC(=O)Nc2cccc(C(=O)/C=C/c3ccc(C)cc3)c2)nc2ccccc2c1=O | 81.3% | 92.6 | 92.1% | 113% | 94.8% | 103% | 83.8% | 82.3% | 98.9% | 109% | 95.9% | 106% | 92.8% | 77.7 | 90.6% | 101% | 89.4% | 96.7% | 96.8% |
| COc1ccc([C@H]2[C@H](O)C(=O)N2c2cc(OC)c(OC)c(OC)c2)cc1Cl | 29.9% | 21.6 | 49.1% | 23.1% | 1.57% (active) | -6.45% (active) | -39.7% (active) | 19.1% | 22.1% | -79.3% (active) | 18.3% | 65.9% | 26.9% | 24.3 | 44.7% | 5.44% (active) | -9.87% (active) | 10.3% | 40.8% |
| Cc1ccccc1/C=C/c1nn2c(-c3ccoc3C)nnc2s1 | 97.8% | 100 | 99.4% | 107% | 102% | 93.9% | 92.4% | 90% | 90.8% | 108% | 103% | 106% | 104% | 96.2 | 101% | 94% | 103% | 99% | 110% |
| Cc1ccc(/C=C/c2nn3c(-c4ccco4)nnc3s2)cc1 | 104% | 100 | 94% | 114% | 99.9% | 107% | 94.4% | 97.8% | 88.4% | 102% | 99.7% | 106% | 110% | 95.5 | 104% | 95.7% | 94.7% | 94.8% | 112% |
